In PubChem BioAssay (Tox21):
“And” between values parts separate entries of the source, which are not always exact repeats. Equal values may be shown once. Results filed as inconclusive are left out. The source holds several records for some structures; these can differ, active in one and inactive in another. The source made the active and inactive calls. Unless noted, calls follow the shape of the dose curve; as a rule, active = well fitted curve in the direction sought with a large enough effect in the repeat runs; inconclusive = weak or mixed curves; inactive = no such curve, though single readings can be large; an effect the other way counts as inactive or inconclusive.

Tests used:
[1] = qHTS RealTime-Glo MT Cell Viability Assay in HEK293 cells - 24 hour (AID 1224886); also: top concentration of the series differs between compounds; nearly all actives have a fitted effect of over 50% in size
Outline: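 Tox21 10K qHTS, HEK293, 600 cells/well, RealTime-Glo reagent co-dispensed with cells; 5 h preincubation, compound by pintool, 37 C, luminescence at 0–40 h.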

[2] = qHTS RealTime-Glo MT Cell Viability Assay in HEK293 cells - 8 hour (AID 1224887); also: top concentration of the series differs between compounds; nearly all actives have a fitted effect of over 50% in size
Outline: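 Luminescence, which tracks viable cell number through reduction of the prosubstrate to a NanoLuc substrate, was read over continuous 37 C culture. Cells (600/well) were premixed with reagent and rested 5 h before 23 nL of compound in DMSO was pinned.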

[3] = A CellTox Green Cytotoxicity Assay to monitor cytotoxicity in HEK293 cells - 16 hour (AID 1224888); also: nearly all actives have a fitted effect of over 35% in size
Outline: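 Fluorescence from a DNA-binding dye excluded by viable cells was measured repeatedly in the same HEK293 wells (600 cells/well) during continuous compound exposure at 37 C. Each assay gives one read point: 0, 8, 16, 24, 32 or 40 h.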

[4] = qHTS RealTime-Glo MT Cell Viability Assay in HepG2 cells - 0 hour (AID 1224889); also: nearly all actives have a fitted effect of over 50% in size
Outline: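 Cells + NanoLuc/prosubstrate dispensed (600 cells/well) → 5 h at 37 C/5% CO2 → compounds in DMSO transferred → 40 h incubation at 37 C, luminescence read at 0, 8, 16, 24, 32, 40 h.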

[5] = A CellTox Green Cytotoxicity Assay to monitor cytotoxicity in HepG2 cells - 8 hour (AID 1224890); also: nearly all actives have a fitted effect of over 45% in size; also: potency is read from the fitted curve at half-maximal effect
Outline: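 Real-time cytotoxicity: fluorescence of a cell-impermeant cyanine dye binding DNA of dead HepG2 cells, measured repeatedly (0–40 h) during compound exposure at 37 C. Cells seeded 600/well with reagent, dosed after 5 h.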

[6] = qHTS assay to identify small molecule antagonists of the estrogen receptor alpha (ER-alpha) signaling pathway using the BG1 cell line in the presence of 0.1 nM 17-beta-estradiol - cell viability counter screen (AID 1259241); also: nearly all actives have a fitted effect of over 40% in size
Outline: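 Live-cell protease activity (CellTiter-Fluor fluorescence, 30 min) was read in the same wells after VM7Luc4E2 cells had been exposed to compounds with 0.1 nM 17beta-estradiol for 22 hr at 37C.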

[7] = qHTS assay to identify small molecule antagonists of the androgen receptor (AR) signaling pathway using the MDA cell line in the presence of 0.5 nM R1881 - cell viability counter screen (AID 1259242); also: nearly all actives have a fitted effect of over 45% in size
Outline: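 Live-cell protease activity was measured by CellTiter-Fluor fluorescence after 30 min. Before that, MDA-kb2 MMTV-luciferase cells had 16 hr at 37C without CO2, exposed to test compounds and 0.5 nM R1881 final.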

[8] = qHTS assay to identify small molecule HDAC inhibitors (AID 1259364); also: top concentration of the series differs between compounds; nearly all actives have a fitted effect of over 45% in size
Outline: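 Luminescence read after 30 min room-temperature HDAC-Glo incubation measures cellular class I/II HDAC activity. Compounds were applied for 2 hr at 37 C to HCT-116 wild-type cells seeded the day before.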

[9] = qHTS assay to identify small molecule HDAC inhibitors - cell viability counter screen (AID 1259365); also: series mostly up to about 92 µM; nearly all actives have a fitted effect of over 50% in size
Outline: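 HCT-116 (wild type), 1,500 cells/well, overnight 37C/5% CO2; compound in DMSO 2hr; CellTiter-Glo 30min RT; luminescence read.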

[10] = qHTS assay to identify small molecule agonists of the sonic hedgehog signaling (Shh) pathway - cell viability counter screen (AID 1259366); also: nearly all actives have a fitted effect of over 50% in size
Outline: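 CellTiter-Fluor fluorescence read-out, 1 hr at 37C, added after 23hr compound exposure. Cells: 3T3 Gli1-Luc, an NIH/3T3 clone with stably integrated Gli1-Luc reporter, plated 4hr before compound.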

[11] = qHTS assay to identify small molecule antagonists of the sonic hedgehog signaling (Shh) pathway - cell viability counter screen (AID 1259367); also: nearly all actives have a fitted effect of over 55% in size
Outline: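 Viability was read by CellTiter-Fluor fluorescence in the same wells, reagent added 23 hr into compound treatment and incubated 1 hr at 37C. The 3T3 Gli1-Luc reporter cells (2,000/well) received conditioned medium after compound and ran 24 hr.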

[12] = qHTS assay to identify small molecule agonists of the sonic hedgehog signaling (Shh) pathway (AID 1259368; calls by dose curve;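 also: NIH/3T3-derived 3T3Gli1-Luc cells carrying a stable Gli1-driven firefly luciferase reporter; series mostly up to about 92 µM; nearly all actives have a fitted effect of over 15% in size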)
Outline: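 Luminescence was read after 30 min at room temperature with luciferase reagent. Before that, 3T3Gli1-Luc cells (NIH/3T3 clone, stable Gli1-Luc reporter; 2,000/well) were exposed to compounds for 24 hr at 37C, 5% CO2, compounds being added 4 hr post-plating.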

[13] = qHTS assay to identify small molecule antagonists of the sonic hedgehog signaling (Shh) pathway (AID 1259369; calls by dose curve; also: nearly all actives have a fitted effect of over 45% in size; also: potency is read from the fitted curve at half-maximal effect)
Outline: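 Antagonist mode: compound added to 3T3 Gli1-Luc cells followed by conditioned-medium stimulation, 24 h at 37 C, 5% CO2. Inhibition taken as loss of Gli1-driven luciferase luminescence.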

[14] = target: Estrogen receptor beta (Homo sapiens) (UniProt Q92731); test: qHTS assay to identify small molecule antagonists of the estrogen receptor beta (ER-beta) signaling pathway (AID 1259378; active = well fitted inhibition curve with a large enough effect in the signal ratio in the repeat runs, not every such curve was filed as active; the % refers to the signal ratio)
Chain of Estrogen receptor beta (Homo sapiens) (Q92731 whole entry, looked up): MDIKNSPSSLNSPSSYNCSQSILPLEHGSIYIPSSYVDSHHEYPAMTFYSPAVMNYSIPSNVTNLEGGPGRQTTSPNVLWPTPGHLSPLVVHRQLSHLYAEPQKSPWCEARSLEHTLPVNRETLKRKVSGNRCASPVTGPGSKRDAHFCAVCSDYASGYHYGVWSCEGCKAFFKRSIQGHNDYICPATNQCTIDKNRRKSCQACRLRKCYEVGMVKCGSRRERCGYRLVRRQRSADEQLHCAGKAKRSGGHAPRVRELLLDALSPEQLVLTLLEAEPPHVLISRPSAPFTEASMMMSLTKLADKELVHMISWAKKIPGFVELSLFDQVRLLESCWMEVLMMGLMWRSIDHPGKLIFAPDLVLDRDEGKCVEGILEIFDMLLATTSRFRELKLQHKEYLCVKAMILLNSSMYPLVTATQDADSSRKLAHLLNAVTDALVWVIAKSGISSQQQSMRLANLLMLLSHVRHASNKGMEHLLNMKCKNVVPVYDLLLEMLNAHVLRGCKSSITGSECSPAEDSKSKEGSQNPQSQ
Outline: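 Antagonist mode: compounds added to beta-lactamase reporter HEK293T ER-beta-UAS cells stimulated with E2 (1nM final), 16 hr at 37C. LiveBLAzer B/G FRET substrate, 2 hours room temperature, fluorescence read-out.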

[15] = qHTS assay to identify small molecule agonists of the androgen receptor (AR) signaling pathway in the presence of an antagonist - cell viability counter screen (AID 1259379);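 also: MDA-kb2 human breast cancer cells carrying an MMTV luciferase reporter; series mostly up to about 92 µM; nearly all actives have a fitted effect of over 25% in size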
Outline: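 Cytotoxicity counter-screen run in the same wells as the nilutamide-challenged (3.0 µM final) AR agonist assay in MDA-kb2 cells. Compounds tested at 15 concentrations for 16 h, 37 °C without CO2; CellTiter-Fluor fluorescence read.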

[16] = target: Androgen receptor (Homo sapiens) (UniProt P10275); test: qHTS assay to identify small molecule antagonists of the androgen receptor (AR) signaling pathway using the MDA cell line in the presence of 0.5 nM R1881 (AID 1259243); also: nearly all actives have a fitted effect of over 50% in size
Chain of Androgen receptor (Homo sapiens) (P10275 whole entry, looked up): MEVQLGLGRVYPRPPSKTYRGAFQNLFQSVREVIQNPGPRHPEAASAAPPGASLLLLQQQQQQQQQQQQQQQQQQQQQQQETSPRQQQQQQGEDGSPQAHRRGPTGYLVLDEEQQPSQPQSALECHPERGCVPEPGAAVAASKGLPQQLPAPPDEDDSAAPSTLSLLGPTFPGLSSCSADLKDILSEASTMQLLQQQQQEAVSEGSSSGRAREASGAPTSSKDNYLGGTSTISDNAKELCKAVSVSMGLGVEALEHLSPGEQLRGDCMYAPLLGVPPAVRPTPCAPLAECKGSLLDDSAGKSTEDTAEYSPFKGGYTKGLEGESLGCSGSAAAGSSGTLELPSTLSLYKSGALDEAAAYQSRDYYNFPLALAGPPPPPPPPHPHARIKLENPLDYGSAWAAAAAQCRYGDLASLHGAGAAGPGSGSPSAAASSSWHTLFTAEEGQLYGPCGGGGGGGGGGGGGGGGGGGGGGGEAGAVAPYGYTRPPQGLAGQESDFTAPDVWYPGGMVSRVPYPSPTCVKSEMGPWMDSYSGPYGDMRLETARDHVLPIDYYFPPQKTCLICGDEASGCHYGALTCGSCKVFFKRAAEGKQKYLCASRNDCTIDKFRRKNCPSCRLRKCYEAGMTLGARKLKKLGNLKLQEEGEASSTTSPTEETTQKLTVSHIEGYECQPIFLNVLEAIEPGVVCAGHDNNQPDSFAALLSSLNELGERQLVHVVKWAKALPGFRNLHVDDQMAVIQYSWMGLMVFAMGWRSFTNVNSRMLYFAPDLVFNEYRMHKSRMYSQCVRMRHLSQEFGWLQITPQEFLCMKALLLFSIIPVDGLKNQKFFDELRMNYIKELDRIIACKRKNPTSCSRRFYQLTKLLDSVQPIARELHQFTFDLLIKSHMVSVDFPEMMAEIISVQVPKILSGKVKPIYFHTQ
Outline: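 Luminescent reporter readout (ONE-Glo, 30 min, room temperature) after 16 hr co-treatment of MDA-kb2 cells with test compounds and 0.5 nM R1881 final, at 37C without CO2. The MMTV-driven luciferase responds to both AR and GR.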

[17] = target: Estrogen receptor (Homo sapiens) (UniProt P03372); test: qHTS assay to identify small molecule antagonists of the estrogen receptor alpha (ER-alpha) signaling pathway using the BG1 cell line in the presence of 0.1 nM 17-beta-estradiol (AID 1259244); also: nearly all actives have a fitted effect of over 50% in size
Chain of Estrogen receptor (Homo sapiens) (P03372 whole entry, looked up): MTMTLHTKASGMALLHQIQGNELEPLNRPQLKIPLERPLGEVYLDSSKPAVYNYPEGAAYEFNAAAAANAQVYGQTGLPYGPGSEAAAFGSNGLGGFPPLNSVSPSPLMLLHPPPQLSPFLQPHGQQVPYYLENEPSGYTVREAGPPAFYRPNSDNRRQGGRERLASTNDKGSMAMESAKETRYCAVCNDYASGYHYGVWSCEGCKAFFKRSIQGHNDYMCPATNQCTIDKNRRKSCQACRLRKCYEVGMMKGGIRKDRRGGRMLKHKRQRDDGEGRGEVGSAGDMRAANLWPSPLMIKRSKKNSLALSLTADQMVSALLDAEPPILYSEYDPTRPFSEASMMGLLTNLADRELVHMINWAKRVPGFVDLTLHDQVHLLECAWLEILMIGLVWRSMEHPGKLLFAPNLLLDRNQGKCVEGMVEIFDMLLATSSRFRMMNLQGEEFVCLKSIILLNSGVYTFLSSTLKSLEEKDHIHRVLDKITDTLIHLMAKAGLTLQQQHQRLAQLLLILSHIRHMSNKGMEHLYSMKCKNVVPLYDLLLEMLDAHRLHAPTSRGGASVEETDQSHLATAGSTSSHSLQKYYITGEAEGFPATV
Outline: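 Luciferase luminescence (ONE-Glo, 30 min at room temperature) was read after 22 hr at 37C exposure to compounds plus 17beta-estradiol at 0.1 nM final. Cells were VM7Luc4E2 with endogenous ER-alpha and an ERE-driven luciferase, pre-cultured 5 days in hormone-depleted medium.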

[18] = target: Estrogen receptor beta (Homo sapiens) (UniProt Q92731); test: qHTS assay to identify small molecule agonists of the estrogen receptor beta (ER-beta) signaling pathway (AID 1259377; active = well fitted activation curve with a large enough effect in the signal ratio in the repeat runs, not every such curve was filed as active; the % refers to the signal ratio)
Outline: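 Beta-lactamase reporter readout: fluorescence of LiveBLAzer B/G FRET substrate after 2 h at room temperature, following 16 h compound treatment of ER-beta-UAS-bla HEK293T cells at 37C in 2% charcoal-stripped FBS medium.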

[19] = qHTS assay to identify small molecule agonists of the estrogen receptor beta (ER-beta) signaling pathway - cell viability counter screen (AID 1259380); also: nearly all actives have a fitted effect of over 30% in size
Outline: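 Cell viability counter screen: CellTiter-Glo luminescence (30 min, room temperature) measured in the same wells as the beta-lactamase readout, after 16 hr compound exposure at 37C of ER-beta-bla HEK293T cells in 2% charcoal-stripped FBS medium.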

[20] = target: Androgen receptor (Homo sapiens) (UniProt P10275); test: qHTS assay to identify small molecule agonists of the androgen receptor (AR) signaling pathway in the presence of an antagonist (AID 1259381; calls by dose curve; also: nearly all actives have a fitted effect of over 15% in size)
Outline: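 Agonist-mode confirmation run against 3.0 uM final nilutamide: compounds titrated at 15 concentrations onto MDA-kb2 MMTV-luciferase reporter cells. Luminescence measured with ONE-Glo following 16 hr incubation, 37C, 0% CO2.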

Measured: Potency

CC(NC(C)(C)C)C(=O)c1cccc(Cl)c1 (stereo unspecified)
not listed: [16] | [17] | [18] | [19] | [20]
inactive: all other assays above

c1cc2c3c(cccc3c1)CC2
not listed: [3] | [8]
inactive: all other assays above

CCCN(CCC)c1c([N+](=O)[O-])cc(C(F)(F)F)cc1[N+](=O)[O-]
not listed: [2] | [8] | [10] | [14] | [18]
inactive: all other assays above

CCCCCCCCCCCC#N
inactive and 40.3 µM (active): [5]
not listed: [3] | [8] | [16] | [17] | [20]
inactive: all other assays above

CCOP(=S)(OCC)SCCSCC
not listed: [10] | [16] | [17] | [20]
inactive: all other assays above

Nc1ccc(Cc2ccc(N)cc2)cc1
not listed: [14] | [16] | [17] | [18] | [19] | [20]
inactive: all other assays above

CN1C(=O)CN=C(c2ccccc2)c2cc(Cl)ccc21
active: [13] 4.39 µM
not listed: [8] | [14] | [16] | [17] | [18] | [20]
inactive: all other assays above

BrCCBr
not listed: [8] | [10] | [16] | [20]
inactive: all other assays above

CN(N=O)c1ccccc1
not listed: [2] | [16] | [20]
inactive: all other assays above

Nc1ccc(Oc2ccc(N)cc2)cc1
not listed: [14] | [16] | [17] | [19] | [20]
inactive: all other assays above

Cc1[nH]c(=O)n(C(C)(C)C)c(=O)c1Cl
not listed: [2] | [8] | [14] | [18]
inactive: all other assays above

Nc1ccccc1C(=O)O
not listed: [8] | [10] | [16] | [20]
inactive: all other assays above

CCCCCOC(=O)c1ccccc1C(=O)OCCCCC
not listed: [2] | [16] | [20]
inactive: all other assays above

CC(C)(Cl)Cl
not listed: [14] | [16] | [17] | [18] | [20]
inactive: all other assays above

O=c1[nH]c(=O)[nH]c(=O)[nH]1
not listed: [2] | [8] | [17]
inactive: all other assays above

Cc1cc(-c2cc(C)c(N)c(C)c2)cc(C)c1N
active: [13] 2.74 µM and 21.3 µM
not listed: [8] | [10] | [14] | [16] | [18] | [19] | [20]
inactive: all other assays above

CCCN(CCC)N=O
not listed: [8] | [10] | [16] | [20]
inactive: all other assays above

NCC(O)c1ccc(O)cc1 (stereo unspecified)
not listed: [8] | [16] | [17] | [20]
inactive: all other assays above
